Source: the supplement of paper PMC10941209

System: Toxoplasma gondii RH 2F1 tachyzoites (intracellular in HFF)
Assay: parasite survival relative to DMSO control; higher = less antiparasitic activity, active = 20 or less
Conditions: 1 µM; 72 h
Procedure, shortened: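 Compound at 1 μM was applied for 72 h at 37°C in 5% CO2 to HFF cells in 96-well plates (5 × 10^3 cells/well) that had been infected for 3 h in D2 medium with 5 × 10^3 Toxoplasma gondii RH-2F1 tachyzoites carrying β-galactosidase. The readout was absorbance at 570 nm, 30 min after CPRG addition. Survival is reported as a percentage of the signal from infected wells given DMSO, based on at least 2 biological replicates.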

| SMILES | parasite survival |
| --- | --- |
| CC(=O)N[C@H](C)C(=O)N[C@H](Cc1ccccc1)C(=O)O | 61.2% (inactive) |
| CN1c2ccc(Cl)cc2N(c2ccccc2)C(=O)c2cn(Cc3ccc(CN4CCOCC4)cc3)nc21 | 44% (inactive) |
| CCc1c(O)nc2ccc(F)cc2c1OCC1CCC1 | 41% (inactive) |
| CO/N=C(\C(=O)N[C@@H]1C(=O)N2C(C(=O)OCOC(=O)C(C)(C)C)=C(/C=C\c3scnc3C)CS[C@H]12)c1csc(N)n1 | 54.4% (inactive) |
| COCCn1cnc2c(O)nc(Nc3ccccc3)nc21 | 67% (inactive) |
| CC(C)(C)OC(=O)NCc1ccc(C(=O)N[C@H]2CCOC2=O)cc1 | 35% (inactive) |
| COc1ccc2sc3c(c2c1)NC(C)CNC3=O (centres undefined) | 6.94% (active) |
| COC(=O)Nc1nc2c(C)cccc2[nH]1 | 36.4% (inactive) |
| COc1ccc(CNC(=O)C(NS(=O)(=O)c2ccc3nc(C)sc3c2)C(C)C)cc1 (centres undefined) | 56.4% (inactive) |
| O=C(NCc1cccc2ccccc12)c1cccs1 | 32% (inactive) |
| CC(C)Nc1nc2cc(Cl)c(Cl)cc2n1[C@H]1O[C@@H](CO)[C@H](O)[C@@H]1O | 72% (inactive) |
| CCCCCCCCCN1C[C@@H](O)[C@H](O)[C@@H](O)[C@@H]1CO | 56.8% (inactive) |
| Nc1nc(O)c2ncn([C@@H]3O[C@H](CO)[C@@H](O)[C@H]3F)c2n1 | 75.9% (inactive) |
| O=c1cc(OCc2ccccc2)ccn1Cc1ccccc1 | 37% (inactive) |
| O=C(O)CCNC(=O)c1ccccc1 | 50.8% (inactive) |
| C[C@@H](c1nc(-c2ccc(C#N)cc2)cs1)[C@](O)(Cn1cncn1)c1ccc(F)cc1F | 62.9% (inactive) |
| Oc1c(C(Nc2ccccn2)c2ccccc2)ccc2cccnc12 (centres undefined) | 23.6% (inactive) |
| C[C@@H]1O[C@@H]1P(=O)(O)O | 46.3% (inactive) |
| CC[C@@H]1C(=O)OC[C@@H]1Cc1cncn1C | 45.1% (inactive) |
| COc1cc(C2C3=C(CC(C)(C)CC3=O)Nc3ccccc3N2C(C)=O)ccc1OCc1ccccc1 (centres undefined) | 56.3% (inactive) |

| SMILES | parasite survival |
| --- | --- |
| CC(=O)Oc1ccccc1C(=O)Nc1ncc([N+](=O)[O-])s1 | 75.8% (inactive) |
| C[C@H](NC(=O)C(=O)Nc1ccccc1C(C)(C)C)C(=O)N[C@@H](CC(=O)O)C(=O)COc1c(F)c(F)cc(F)c1F | 6% (active) |
| CCc1cc(CCC(=O)Nc2ccccc2O)c(O)nc1C | 70.1% (inactive) |
| Cc1c(N)cccc1Cn1ccc(OCCc2cccs2)cc1=O | 48.8% (inactive) |
| Cc1ccc(NC(=O)c2cc(Cl)ccc2O)cc1 | 42.3% (inactive) |
| NC1C2CC3CC(C2)CC1C3 (centres undefined) | 68.3% (inactive) |
| Nc1nc(=O)[nH]cc1F | 51.9% (inactive) |
| COc1ccc(C(C)(C)C)cc1NC(=O)C(=O)c1ccc(OCCN2CCOCC2)c2ccccc12 | 45.8% (inactive) |
| N=C(N)c1ccc(COc2ccc(Cl)cc2)cc1 | 54.6% (inactive) |
| CCc1ccc(C2CC(C(F)(F)F)n3ncc(C(=O)NCc4ccc(OC)cc4)c3N2)cc1 (centres undefined) | 25.4% (inactive) |
| C[C@@H](NC(=O)c1ccccc1-c1ccccc1)B(O)O | 43.9% (inactive) |
| CCOCc1nc2c(N)nc3ccccc3c2n1CC(C)(C)O | 55.5% (inactive) |
| OB1OCc2c1ccc(Cl)c2F | 77.1% (inactive) |
| C[N+]1(C)CCCC(OC(=O)C(O)(c2ccccc2)c2ccccc2)C1 (centres undefined) | 61.6% (inactive) |
| Clc1cccc(-c2nnc(-c3ccccc3)o2)c1 | 62.8% (inactive) |
| Fc1cccc(Cl)c1C1CC(c2ccc(Cl)cc2)Nc2nnnn21 (centres undefined) | 79.9% (inactive) |
| Cc1ncc([N+](=O)[O-])n1CC(C)O (centres undefined) | 48.2% (inactive) |
| Fc1ccc2c(/C=C/c3cccnc3)c[nH]c2c1 | 29.1% (inactive) |
| CC(C)(C)NC(=O)[C@@H]1C[C@@H]2CCCC[C@@H]2CN1C[C@@H](O)[C@H](Cc1ccccc1)NC(=O)[C@H](CC(N)=O)NC(=O)c1ccc2ccccc2n1 | 39% (inactive) |
